Measured values: PubChem BioAssay (Tox21)
Where “and” joins values, the source holds several entries; their conditions need not be identical. Identical values can stand only once. Results filed as inconclusive are left out. Where a call stands in place of a potency, no number is given. The source holds several records for some structures; these can differ, active in one and inactive in another. Calls of active or inactive are those of the source. Calls follow the shape of the dose curve; as a rule, active = well fitted curve in the direction sought with a large enough effect in the repeat runs; inconclusive = weak or mixed curves; inactive = no such curve, though single readings can be large; an effect the other way counts as inactive or inconclusive.

Key:
[1] = qHTS RealTime-Glo MT Cell Viability Assay in HepG2 cells - 8 hour (AID 1224873); conditions: RealTime-Glo luminescence; series mostly up to 76.8 µM; also: nearly all actives have a fitted effect of over 55% in size
Method in brief: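 HepG2 cells mixed with RealTime-Glo MT reagents (NanoLuc plus cell-permeant prosubstrate) were seeded at 600 cells/well, incubated 5 h at 37 C/5% CO2, then pinned with compounds in DMSO; nonlytic luminescence tracked viability during 40 h treatment.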

[2] = A CellTox Green Cytotoxicity Assay to monitor cytotoxicity in HEK293 cells - 24 hour (AID 1224875); conditions: CellTox Green fluorescence; series mostly up to 76.8 µM; also: nearly all actives have a fitted effect of over 45% in size; also: potency is read from the fitted curve at half-maximal effect
Method in brief: (§1)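 Cells (HEK293, 600/well) and dye reagent are dispensed together. After 5 h at 37 C, 23 nL compound is pinned in. Plates stay at 37 C for 40 h with fluorescence read at 0h, 8h, 16h, 24h, 32h and 40h.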

[3] = A CellTox Green Cytotoxicity Assay to monitor cytotoxicity in HepG2 cells - 24 hour (AID 1224878); conditions: CellTox Green fluorescence; series mostly up to 76.8 µM; also: nearly all actives have a fitted effect of over 45% in size; also: potency is read from the fitted curve at half-maximal effect
Method in brief: (§2)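 Cells and non-lytic dye reagent are dispensed together (600 HepG2 cells/well) and incubated 5 h before DMSO compound transfer. Kinetic fluorescence is then recorded in the same wells during 40 h at 37 C.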

[4] = A CellTox Green Cytotoxicity Assay to monitor cytotoxicity in HepG2 cells - 40 hour (AID 1224879); conditions: CellTox Green fluorescence; series mostly up to 76.8 µM; also: nearly all actives have a fitted effect of over 40% in size; also: potency is read from the fitted curve at half-maximal effect
Method in brief: as §2

[5] = qHTS RealTime-Glo MT Cell Viability Assay in HEK293 cells - 0 hour (AID 1224880); conditions: RealTime-Glo luminescence; series mostly up to 76.8 µM; also: nearly all actives have a fitted effect of over 45% in size; also: potency is read from the fitted curve at half-maximal effect
Method in brief: (§3)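 Real-time viability in HEK293: signal arises when living cells convert a prosubstrate for NanoLuc in the medium, so luminescence tracks viable cell number. Compound (23 nL, DMSO) added 5 h post-seeding; kinetic reads at 0–40 h, 37 C.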

[6] = A CellTox Green Cytotoxicity Assay to monitor cytotoxicity in HEK293 cells - 32 hour (AID 1224881); conditions: CellTox Green fluorescence; series mostly up to 76.8 µM; also: nearly all actives have a fitted effect of over 40% in size; also: potency is read from the fitted curve at half-maximal effect
Method in brief: as §1

[7] = A CellTox Green Cytotoxicity Assay to monitor cytotoxicity in HepG2 cells - 0 hour (AID 1224882); conditions: CellTox Green fluorescence; series mostly up to 76.8 µM; also: nearly all actives have a fitted effect of over 35% in size; also: potency is read from the fitted curve at half-maximal effect
Method in brief: as §2

[8] = A CellTox Green Cytotoxicity Assay to monitor cytotoxicity in HepG2 cells - 16 hour (AID 1224876); conditions: CellTox Green fluorescence; series mostly up to 76.8 µM; also: nearly all actives have a fitted effect of over 45% in size; also: potency is read from the fitted curve at half-maximal effect
Method in brief: as §2

[9] = qHTS RealTime-Glo MT Cell Viability Assay in HepG2 cells - 32 hour (AID 1224877); conditions: RealTime-Glo luminescence; series mostly up to 76.8 µM; also: nearly all actives have a fitted effect of over 55% in size; also: potency is read from the fitted curve at half-maximal effect
Method in brief: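 qHTS, HepG2, 600 cells/well, RealTime-Glo (NanoLuc + prosubstrate) added with cells; 5 h preincubation; DMSO compound addition; 37 C; luminescence at 0/8/16/24/32/40 h.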

[10] = qHTS RealTime-Glo MT Cell Viability Assay in HEK293 cells - 40 hour (AID 1224874); conditions: RealTime-Glo luminescence; max response: stronger effect = lower value; also: nearly all actives have a fitted effect of over 50% in size; also: potency is read from the fitted curve at half-maximal effect
Method in brief: as §3

| Structure (SMILES) | Potency [1] | Potency [2] | Potency [3] | Potency [4] | Potency [5] | Potency [6] | Potency [7] | Potency [8] | Potency [9] | Potency [10] | max response [10] |
| --- | --- | --- | --- | --- | --- | --- | --- | --- | --- | --- | --- |
| Cc1nc(Nc2ncc(C(=O)Nc3c(C)cccc3Cl)s2)cc(N2CCN(CCO)CC2)n1 | inactive | inactive | 26.8 µM (active) | 26.8 µM (active) | 26.8 µM (active) | inactive | inactive |  |  |  |  |
| CC(=O)Oc1ccc(C2(c3ccc(OC(C)=O)cc3)Oc3ccccc3NC2=O)cc1 | inactive | inactive |  |  | inactive | inactive | inactive | inactive | inactive |  |  |
| C=C(c1ccc(C(=O)O)cc1)c1cc2c(cc1C)C(C)(C)CCC2(C)C | inactive |  | 38.9 µM (active) | 49 µM (active) and 23.9 µM (active) | inactive | 30.9 µM (active) and inactive | inactive | 24.5 µM (active) | inactive |  |  |
| CC(C)(C)CC(C)(C)c1ccccc1O | inactive |  | 27.7 µM (active) | 34.9 µM (active) | inactive | 43.9 µM (active) | inactive | 24.7 µM (active) | inactive |  |  |
| Cc1c(C)n(Cc2ccccc2)c2ccc(C(=O)OCCN(C)C)cc12 | inactive |  | 23.9 µM (active) | 23.9 µM (active) | inactive |  | inactive | 23.9 µM (active) | 23.9 µM (active) |  |  |
| CCCCCCCCCCOCC(O)CN (stereo not given) |  | 23.9 µM (active) | 15.1 µM (active) | 15.1 µM (active) |  | 26.8 µM (active) | inactive | 19 µM (active) | 15.1 µM (active) | 23.9 µM (active) |  |
| CCCCCCCCCCCCN(CCO)CCO |  | 54.7 µM (active) | 24.4 µM (active) | 19.4 µM (active) |  | 54.7 µM (active) | inactive | 43.5 µM (active) | 43.5 µM (active) | 38.7 µM (active) |  |
| Oc1cc2ccccc2cc1O | inactive |  | inactive | inactive |  |  | inactive | inactive | inactive |  |  |
| CCCCNc1c(C(=O)OCC)c(C)nc2c1cnn2CC | inactive | inactive | inactive |  | inactive | inactive | inactive | inactive | inactive |  |  |
| CCCCOCC | inactive | inactive | inactive |  |  | inactive | inactive | inactive | inactive |  |  |
| C1CC(COCC2CO2)CCC1COCC1CO1 (stereo not given) | inactive |  | inactive | inactive | inactive | inactive | inactive | inactive | inactive |  |  |
| CC(O)C#CC(C)O (stereo not given) |  |  |  |  | inactive | 54.4 µM (active) | inactive |  |  |  |  |
| CCN(CC)c1ccc(N)cc1 |  | inactive |  | 50.3 µM (active) | inactive |  | inactive | inactive |  | 17.8 µM (active) |  |
| CN(C)CCCN1c2ccccc2Sc2ccc(C(F)(F)F)cc21 |  |  | 23.9 µM (active) | 23.9 µM (active) |  | 23.9 µM (active) | inactive | 23.9 µM (active) |  | 23.9 µM (active) |  |
| C[C@@]12C(=O)OC(=O)[C@]1(C)C1CCC2O1 |  | inactive |  | 10.7 µM (active) | inactive | inactive | inactive |  | 1.51 µM (active) | 6.01 µM (active) |  |
| CC(C)(C)c1cc(CCC(=O)NCCCCCCNC(=O)CCc2cc(C(C)(C)C)c(O)c(C(C)(C)C)c2)cc(C(C)(C)C)c1O |  | inactive | inactive | inactive | inactive | inactive | inactive | inactive |  |  | -24.8% (inactive) |
| NC1(c2ccc(-c3nc4ccn5c(=O)[nH]nc5c4cc3-c3ccccc3)cc2)CCC1 |  |  |  |  | inactive |  | inactive |  |  | 1.07 µM (active) |  |
| CNCC[C@H](Oc1cccc2ccccc12)c1cccs1 |  |  | 21.3 µM (active) | 19 µM (active) |  |  | inactive | 23.9 µM (active) | 21.3 µM (active) | 23.9 µM (active) |  |
| CCOC(=O)C1=C(C)NC(C)=C(C(=O)OCC)C1c1ccccc1/C=C/C(=O)OC(C)(C)C |  |  | inactive | inactive | 3.79 µM (active) | inactive | inactive |  |  |  |  |
| CNC(=O)c1cc(Oc2ccc(NC(=O)Nc3ccc(Cl)c(C(F)(F)F)c3)cc2)ccn1 |  | inactive | inactive |  | inactive | inactive | inactive | inactive |  | 3.01 µM (active) |  |
| C[n+]1c2cc(N)ccc2cc2ccc(N)cc21 (tested in a mixture with another compound) |  |  | 21.3 µM (active) |  | inactive | 23.9 µM (active) | 23.9 µM (active) | 23.9 µM (active) |  | 4.77 µM (active) |  |
| O=C1NC2CCCCN2C12CCN(CCCN1c3ccccc3CCc3ccc(Cl)cc31)CC2 (stereo not given) |  | 19 µM (active) |  | 23.9 µM (active) | inactive | 21.3 µM (active) | inactive | 23.9 µM (active) | 23.9 µM (active) | 8.49 µM (active) |  |
| Cc1cc2c(C(C)C)c(O)c(O)c(C=O)c2c(O)c1-c1c(C)cc2c(C(C)C)c(O)c(O)c(C=O)c2c1O |  | 19 µM (active) |  | 26.8 µM (active) | inactive | 21.3 µM (active) | inactive | inactive | 21.3 µM (active) | 8.49 µM (active) |  |
